Experimental data taken from the supplement of paper PMC12350171.
Structures can show the parent of a compound that is named as a salt. A number with no mark means an inactive call.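 How the source made its calls: active = normalised median growth AUC below 0.1 of DMSO control; inactive = AUC 0.1 or higher.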

Each compound was assayed on S. enterica typhimurium WT (assay: growth AUC normalised to DMSO control (median) (fraction of control); higher = less growth inhibition, active = hit call of the paper). Conditions: 20 µM.
In short: (§1)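 In 96-well plates of mGAM seeded at OD578 0.01, strains that had been passaged twice overnight without oxygen were exposed to approved-drug library compounds at 20 μM with 1% DMSO. Hourly OD578 readings were taken for 24 h in an anaerobic incubator. The trapezoidal-rule area under the curve, with curves truncated at entry into stationary phase, was expressed relative to same-plate vehicle wells as the median of three biological replicates.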

How did the “growth AUC normalised to DMSO control” value turn out when `COc1ccc2c3c1O[C@H]1C[C@@H](O)C=C[C@@]31CCN(C)C2` [Galanthamine hydrobromide] was run?
Its value is 1.

With `CCN1CCCC1CNC(=O)c1cc(S(N)(=O)=O)ccc1OC` (configuration not stated) [Sulpiride] as the compound, how does the “growth AUC normalised to DMSO control” value read?
Its value is 1.

With `NS(=O)(=O)c1cc2c(cc1Cl)NC(CC1CCCC1)NS2(=O)=O` (configuration not stated) [Cyclopenthiazide] as the compound, how does the “growth AUC normalised to DMSO control” value read?
Its value is 1.

`CN1CCN(C(c2ccccc2)c2ccc(Cl)cc2)CC1` (configuration not stated) [Chlorcyclizine hydrochloride] was tested. Which “growth AUC normalised to DMSO control” value did it give?
The value was 0.992.

The compounds below were run on S. enterica typhimurium tolC KO in the same assay as above. Conditions: 20 µM.
In short: as §1

`O=C(NCC(O)CO)c1c(I)c(C(=O)NCC(O)CO)c(I)c(N(CCO)C(=O)CO)c1I` (configuration not stated) [Ioversol] was tested. Which “growth AUC normalised to DMSO control” value did it give?
Its value is 1.01.

For `CC(=O)CCCCn1c(=O)c2c(ncn2C)n(C)c1=O` [Pentoxifylline], which “growth AUC normalised to DMSO control” value is on record?
The value was 0.987.

How did the “growth AUC normalised to DMSO control” value turn out when `COC(=O)Nc1nc2cc(C(=O)c3ccc(F)cc3)ccc2[nH]1` [Flubendazol] was run?
The value was 1.

`CC(=O)N(CC(O)CO)c1c(I)c(C(=O)NCC(O)CO)c(I)c(C(=O)NCC(O)CO)c1I` (configuration not stated) [Iohexol] was tested. Which “growth AUC normalised to DMSO control” value did it give?
The value was 1.01.

Which “growth AUC normalised to DMSO control” value does the source give for `O=C(Nc1cccc2c(=O)cc(-c3nnn[nH]3)oc12)c1ccc(OCCCCc2ccccc2)cc1` [Pranlukast] here?
The value was 0.987.

For `Cc1cccc(C)c1NC(=O)C1CCCCN1C` (configuration not stated) [Mepivacaine hydrochloride], which “growth AUC normalised to DMSO control” value is on record?
The value was 0.996.

How did the “growth AUC normalised to DMSO control” value turn out when `CCn1cc(C(=O)O)c(=O)c2cnc(N3CCCC3)nc21` [Piromidic acid] was run?
The value was 0.0548 (active).

`C[C@H](CCC(=O)O)[C@H]1CC[C@H]2[C@@H]3CC[C@@H]4C[C@H](O)CC[C@]4(C)[C@H]3CC[C@]12C` [Lithocholic acid] was tested. Which “growth AUC normalised to DMSO control” value did it give?
The value was 0.995.
